# Measured values reported in PubChem BioAssay.
# A number with no mark means an inactive call.
# Assay: A549 lung cancer cell viability effects, profiling panel, resazurin fluorescence, 24 h, PK04 Diversity Set (AID 1171); note: test concentration not given here
# Settings: higher = more signal, called active from +8 up or from −8 down
row,Compound,z-score
1,COC(=O)CC=C[C@@H](C)[C@@H](C=NOC[C@@H](C)[C@H](OCc1ccccc1)C(C)C)NS(=O)(=O)c1ccc(C)cc1,0.0101
2,COc1cccc([C@H]2Oc3ccc(OC)cc3C(=NO[C@@H](C)c3cc(-c4c(C)cc(C)cc4C)no3)[C@@H]2O)c1,0.321
3,CCN1C(=O)[C@H]2[C@H]3[C@H](O)[C@H](O)CC(=NNC(=O)OCc4ccccc4)[C@H]3CC[C@H]2C1=O,-0.218
4,CC(=O)OC[C@H]1O[C@H](CCON=C(C)CCN2CCCc3nc(C)c(C)cc32)C=C[C@@H]1OC(C)=O,-0.221
5,CCOC(=O)[C@H](Cc1ccccc1)NC(=O)CCC1CC(OC(=O)NCc2cccc3ccccc23)CC2(CCCC(COC(=O)NCCOc3ccccc3)O2)O1 (stereo partly specified),0.0235
6,CC(CCN1CCCc2nc(C)c(C)cc21)=NOC[C@@H](O)COCc1ccco1,0.287
7,CC(CCC(=O)OC[C@H]1O[C@H](C#Cc2ccccc2)C=C[C@@H]1Oc1ccc(C)cc1)=NO[C@H](C)c1cn([C@@H]2COC[C@H]2O)nn1,-1.25
8,C[C@H]1C=CCC(=O)OC[C@H](C)C(=O)N2CCC[C@H]2C(=O)OC1,0.283
9,CC(=O)OC[C@H]1O[C@@H](ON=C2[C@H]3CCn4c(=O)n(-c5ccccc5)c(=O)n4[C@H]3[C@H](O)[C@@H]3O[C@H]23)[C@H](OC(C)=O)[C@@H](OC(C)=O)[C@@H]1OC(C)=O,-0.713
10,C[C@@H](c1ccccc1)N1C(=O)[C@H]2[C@H]3[C@H](O)[C@H](O)CC(=NNC(=O)OCc4ccccc4)[C@@H]3CC[C@H]2C1=O,-0.427
11,CCOC(=O)CCN1C(=O)[C@H]2[C@H]3[C@H](O)[C@H](O)CC(=NNC(=O)OCC)[C@H]3CC[C@H]2C1=O,-0.698
12,O=C1[C@H]2[C@H]3[C@H](O)[C@H](O)CC(=NOC[C@@H](O)COCc4ccco4)[C@@H]3CC[C@H]2C(=O)N1C1CCCCC1,0.014
13,CC(=O)OC[C@H]1O[C@H](CCON=C(C)C)C=C[C@@H]1OC(C)=O,-0.426
14,COC(=O)[C@@H]1CC[C@H](C)[C@@H](c2ccc(C)cc2)N1C(=O)c1ccc(C=NOC[C@H]2O[C@H](c3ccccc3)C=C[C@@H]2Oc2ccc(OC)cc2)cc1,0.307
15,C=C(C)C(=O)OC[C@H]1CN2[C@@H](CC[C@@H](C)[C@@H]2c2ccc(Br)cc2)C(=O)O1,0.634
16,CCOC(=O)[C@H](Cc1ccccc1)NC(=O)CCC1CC(OC(=O)NCc2cccc3ccccc23)CC2(CCCC(COC(=O)NCCc3ccccc3OC)O2)O1 (stereo partly specified),0.737
17,CCOC(=O)[C@H](CC(C)C)NC(=O)CCC1CC(OC(=O)NCc2ccc3c(c2)OCO3)CC2(CCCC(COC(=O)NCCC(C)C)O2)O1 (stereo partly specified),0.704
18,CC(C)CON=C1C[C@@H](O)[C@@H](O)[C@@H]2[C@@H]3C(=O)N(C(C)(C)C)C(=O)[C@@H]3CC[C@@H]12,-0.288

row,Compound,z-score
1,COc1ccc(O[C@H]2C=C[C@@H](c3ccccc3)O[C@@H]2COC(=O)CCC(C)=NOC[C@@H](O)COCc2ccco2)cc1,0.402
2,CC(C)(C)N1C(=O)[C@H]2[C@H]3[C@H](O)[C@H](O)CC(=NOC[C@@H](O)COCc4ccco4)[C@@H]3CC[C@H]2C1=O,-0.0978
3,CC(CCN1CCCCc2nc(C)c(C)cc21)=NO[C@@H](C)c1cc(-c2c(C)cc(C)cc2C)no1,2.06
4,COC(=O)[C@H](C)NC(=O)CC=C[C@@H](C)[C@@H]1C=C[C@H](O)[C@@H](CO)O1,-0.521
5,CCN1C(=O)[C@H]2[C@H]3[C@H](O)[C@H](O)CC(=NOC[C@@H](O)COCc4ccco4)[C@H]3CC[C@H]2C1=O,-0.45
6,O=C1[C@H]2[C@H]3[C@H](O)[C@H](O)CC(=NOC[C@@H](O)COCc4ccco4)[C@@H]3CC[C@H]2C(=O)N1Cc1ccc2c(c1)OCO2,0.178
7,Cc1ccc(S(=O)(=O)N[C@@H]2COC(=O)CC=C[C@@H](C)[C@H](NS(=O)(=O)c3ccc(C)cc3)COC(=O)[C@H](C)NC(=O)CC=C[C@H]2C)cc1,-0.395
8,COC(=O)CC=C1c2ccccc2[C@H](OC)[C@H]1C,-0.397
9,CCN(CC)CC(O)CN1CCCCc2nc(C)c(C)cc21 (stereo unspecified),0.985
10,CC(C)CON=C1C[C@@H](O)[C@@H](O)[C@@H]2[C@@H]3C(=O)N(Cc4ccccc4)C(=O)[C@@H]3CC[C@H]12,0.312
11,COc1ccc(OC[C@H]2CN3[C@@H](CC[C@@H](C)[C@@H]3c3ccc(Br)cc3)C(=O)O2)cc1,-0.914
12,O=C1[C@H]2[C@H]3[C@H](O)[C@H](O)CC(=NOCc4ccccc4)[C@H]3CC[C@H]2C(=O)N1C1CCCCC1,-0.329
13,CCOC(=O)CCN1C(=O)[C@H]2[C@H]3[C@H](O)[C@H](O)CC(=NOCC=C(C)CCC=C(C)C)[C@H]3CC[C@H]2C1=O,-1.1
14,CC(=O)OC[C@H]1O[C@H](CC=NOC(C)CN2CCCc3nc(C)c(C)cc32)C=C[C@@H]1OC(C)=O (stereo partly specified),-0.135
15,CCOC(=O)[C@H](CC(C)C)NC(=O)CCC1CC(OC(=O)NCc2ccc3c(c2)OCO3)CC2(CCCC(COC(=O)NCCc3ccccc3OC)O2)O1 (stereo partly specified),1.06
16,COc1ccc(COC(=O)NN=C2C[C@@H](O)[C@@H](O)[C@@H]3[C@@H]4C(=O)N(Cc5ccc6c(c5)OCO6)C(=O)[C@@H]4CC[C@H]23)cc1,-0.0129
17,COc1cccc([C@H](O)Cn2cc(-c3ccc(CON=C(C)C)cc3)nn2)c1,-0.409
18,CO[C@@H]1C=CCC(=O)N[C@@H](C)C(=O)OC[C@@H](NS(=O)(=O)c2ccc(C)cc2)[C@H](C)C=CCC(=O)OC[C@H]1C,0.179
